LGR2 antag = blocks bursicon-induced cAMP signaling via Drosophila LGR2; HEK293 LGR2, CRE-luciferase, bursicon-stimulated, 4 h; inhibition, % at 9.99 µM; 380,000 tested, 0.35% active; AID 720647;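 active = drop in luminescence signal, shown as inhibition above about 50% in the replicate tests, limit read from the data, passing the limit was not always enough; inconclusive = probably only some replicates passing the limit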;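 note: agonist challenge used bursicon conditioned medium at about half maximal strength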
TROY signal inh = TROY signaling inhibition | AID 1347056 | Q293 LMP1-TROYcd NF-kB luciferase reporter, 4 h | 360,000 tested, 0.98% active | inhibition, % at 10 µM;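 active = compounds whose plate-normalised and pattern-corrected inhibition of the luciferase reporter signal at the single screening dose is 50% or more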
LMP1 NFkB inh = inhibitors of Epstein-Barr LMP1-induced NF-kappaB reporter. LMP1-induced NF-kappaB luciferase reporter cells, luminescence. inhibition, % at 12.5 µM. 350,000 tested, 0.69% active. AID 504558; in the data active = inhibition above about 41%; inconclusive = no clear call, values can overlap the other calls;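 note: 0% = neutral control wells and 100% = reference inhibitor control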
HSP90 refold inh = HSP90 refolding inhibition in rabbit reticulocyte lysate; luciferase refolding luminescence, 3 h; inhibition, % at 5.6 µM; 290,000 tested, 0.91% active; AID 1789;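 active = inhibition above the screen-wide mean plus 3 SD, computed separately per campaign, cut at about 16% in these data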;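 note: 0% = DMSO wells and 100% = 60 µM geldanamycin wells; inhibitors lower the luminescence because luciferase stays unfolded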
TWEAK-Fn14 inh = inhibitors of TWEAK-Fn14 interaction signaling. TWEAK-stimulated Fn14 reporter cells, luciferase luminescence, 8 h. inhibition, % at 10 µM. 360,000 tested, 2% active; in the data active = inhibition above about 50%
aDG glyco up = increases alpha dystroglycan glycosylation | Pro5-aDG cells, alpha-DG glycosylation AlphaScreen (IIH6); 0% Pro5, 100% B10-LARGE cell signal | activation, % at 10 µM | 360,000 tested, 0.22% active | AID 624168;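 active = activation of at least 8% versus controls, or a plate z-score of at least 8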;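 note: Pro5 are CHO cells carrying HIG-tagged alpha-DG that lacks glycosylation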
Active calls of the source: *; ? = inconclusive; . = no result shown. An excerpt weighted towards active compounds, which were near 2.6% of everything screened.

SMILES	LGR2 antag	TROY signal inh	LMP1 NFkB inh	HSP90 refold inh	TWEAK-Fn14 inh	aDG glyco up
COC(=O)c1nn(-c2ccc3c(c2)OCO3)cc1O	.	-22	-13	9	29	0
CN1[C@@H]2Cn3c(ccc(-c4cccnc4)c3=O)[C@H]1[C@@H](C(=O)NCCc1ccccc1)[C@@H]2CO	-15	.	.	.	.	.
Cn1cccc1/C=C1\Cc2ccccc2C1=O	-77	-31	-52	8	6	0
COc1ccc(CN2C[C@@H](O)COC[C@@H]3O[C@H](CC(=O)N(C)C)CC[C@H]32)cc1	0	.	.	.	.	.
CCC[n+]1c(C)sc2c3c(ccc21)CCCC3	.	-10	23	4	4	6.9*
O=S(=O)(N[C@@H]1CC[C@@H](CCn2cc(C3(O)CCCC3)nn2)O[C@@H]1CO)c1ccccc1	16	.	.	.	.	.
COc1cccc2c1C1COC3C4CC(C(=O)O)C(C(C2)N13)N4C (stereo not drawn)	1	30	1	.	61*	0
CCOc1ccc(N(CC(=O)OC)S(=O)(=O)c2ccc3c(c2)n(C)c(=O)c(=O)n3C)cc1	1	-16	4	-1	80*	0
COc1ccc(/C=N/NS(=O)(=O)c2ccc(C)cc2)cc1OC(=O)c1ccc(C)cc1	.	6	0	0	55*	0
COc1ccc(-c2csc(NC(=O)C3CC(=O)N(Cc4ccccc4)C3)n2)cc1OC (stereo not drawn)	-1	9	8	0	89*	0
Cc1noc(C)c1NC(=O)Nc1ccc2c(c1)CC(=O)N([C@H](C)CO)C[C@H](C)[C@H](CN(C)S(=O)(=O)c1ccc(F)cc1)O2	-2	.	.	.	.	.
Cc1cc(C(=O)Nc2cccc3c2O[C@H](CN(C)C(=O)Nc2ccc(F)cc2)[C@H](C)CN([C@@H](C)CO)C3=O)n(C)n1	-20	.	.	.	.	.
O=C(Nc1nc2ccc(Cl)cc2s1)c1ccco1	.	7	3	15	58*	0
Cc1snc(S(=O)(=O)/C(C#N)=N\Nc2ccccc2)c1C#N	4	-1	1	-2	-1	0
C/C=C/c1ccc([C@H]2[C@@H](CO)N[C@@H]2CNC(=O)C2CCCCC2)cc1	-13	.	.	.	.	.
C[C@@H]1CN([C@@H](C)CO)C(=O)Cc2cc(NS(=O)(=O)c3cccs3)ccc2O[C@@H]1CN(C)Cc1ccccc1	-7	.	.	.	.	.
O=C(NCC[C@H]1CC[C@@H](NS(=O)(=O)c2ccc(Cl)cc2)[C@@H](CO)O1)c1ccc2c(c1)OCO2	-13	.	.	.	.	.
CO[C@@H]1CC[C@H]2CCOc3ccc(C#N)cc3C(=O)N(C)CCCC(=O)N(C)C[C@H]1O2	-3	.	.	.	.	.
COc1ccc(N=Cc2ccc[nH]2)cc1	.	63*	-32	1	87*	0
CCc1ccccc1N(CC(=O)NC1CCCCC1)C(=O)CCCC(=O)Nc1ccccn1	6	14	-2	-3	80*	0
O=C(CCCN1C(=O)/C(=C/c2ccccc2Cl)SC1=S)NNC(=O)c1ccccc1Cl	-2	34	44*	-2	78*	1
c1ccc2c(c1)c1ccccc1n2CN1CCOCC1	.	.	4	3	75*	0
COc1ccc(C(=O)NC(=S)NNC(=O)c2ccc3ccccc3n2)cc1	-5	-31	49*	4	-15	0
CC(=O)Nc1ccc(/C=N/Nc2nncc3ccccc23)cc1	-39	-2	-14	3	-12	0
O=C(NC(=S)Nc1cc([N+](=O)[O-])ccc1O)c1ccc2c(c1)OCO2	?	70*	-30	10	71*	0
Cc1ccc(/C(N)=N/OC(=O)c2ccc(Cl)cc2Cl)cc1	27	61*	-6	7	79*	0
O=C(Nc1ccccc1)C1=C(c2ccccc2)S(=O)(=O)CCS1(=O)=O	100*	87*	72*	1	88*	-1
CCOC(=O)CCC(=O)Nc1ncnc2c1C(c1ccccc1)c1c(ccc3ccccc13)O2 (stereo not drawn)	25	12	-2	.	27	0
